# Rows were chosen to be rich in hits. Some 1.1% of all compounds tested hit in one or more screens of this group.
# Sa RN4220 lethal = growth inhibition of S. aureus RN4220, primary screen, OD600 | 16 h | inhibition, % (test concentration not listed) | 330,000 compounds, 0.33% hits | AID 1259311, 2017; in the data active = inhibition above about 85%;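 note: plate controls were untreated cells for no effect and reference antibiotic for full effect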
# PriA SSB inh = inhibitors of Klebsiella pneumoniae PriA binding to SSB C-terminal tail, primary screen, biochemical, AlphaScreen. PriA–SSB C-terminal tail interaction (Klebsiella pneumoniae). inhibition, % at 33 µM. AlphaScreen SSBct-PriA binding, biotinylated peptide. 430,000 compounds, 0.6% hits. AID 1272365, 2023; in the data active = inhibition mostly above about 37%, no sharp cut-off; inactive = mostly below about 20%;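 note: plate controls were negative control peptide for no effect and reference peptide for full effect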
# Mtb hypoxia rep = PubChem AID 1159583. fluorescence inhibition, % (no concentration beside the values). 300,000 compounds, 0.1% hits. M. tuberculosis hypoxia-regulated fluorescent reporter, fluorescence; in the data active = fluorescence inhibition mostly above about 23%, no sharp cut-off; inactive = mostly below about 17%
# Sa ugtP lethal = growth inhibition of ugtP-null S. aureus, primary screen, RN4220 ugtP deletion, OD600. 16 h. growth inhibition, % (concentration not given with the values). 330,000 compounds, 0.54% hits; in the data active = growth inhibition above about 68%;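 note: plate controls were untreated wells for no effect and antibiotic for full effect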
# An asterisk follows results filed as active; i = inactive; x = no result given.
SMILES,Sa RN4220 lethal,PriA SSB inh,Mtb hypoxia rep,Sa ugtP lethal
Cc1ccccc1C=CC(=O)c1ccc([N+](=O)[O-])o1,33,x,21,101*
O=C(CN1CCN(Cc2ccc3c(c2)OCO3)CC1)c1ccc(Cl)cc1,x,5,x,x
Fc1ccc(CSc2ncnc3sc4c(c23)CCCC4)cc1,8,-34,2,83*
C[C@H](Oc1ccccc1)C(=O)NCCn1ccnc1-c1ncccn1,x,93*,x,x
Cc1cc2ccccn2c1C(=O)c1ccc(NN)c([N+](=O)[O-])c1,3,47*,4,-3
Cc1cc(C)cc(OCCNS(=O)(=O)c2cc([N+](=O)[O-])ccc2Cl)c1,x,36*,x,x
O=C(Nc1nc(-c2cc(Cl)sc2Cl)cs1)c1cccs1,26,-15,-6,19
CCOc1ccc(-c2cnc(N)n2C)cc1,3,2,-1,-6
CCOc1nn(CC)cc1C(=O)NCc1ccco1,x,1,x,x
Cc1ccc(C)c(C(O)=C2C(=O)C(=O)N(CCN3CCOCC3)C2c2ccccc2F)c1 (configuration not stated),x,48*,x,x
Cc1nc(C)n(C(C)CC(=O)Nc2cc(C)on2)n1 (configuration not stated),x,-18,x,x
Cn1cc(CC(=O)NCC2CCCN2c2ccccc2)c2ccccc21 (configuration not stated),x,39*,x,x
c1ccc(-c2csc(Nc3cccnc3)n2)nc1,1,71*,6,14
O=[N+]([O-])c1ccccc1S(=O)(=O)Nc1ccc(S(=O)(=O)Nc2nccs2)cc1,-3,1,66*,95*
C=CC(=O)Nc1cccc(Oc2ccnc3[nH]ccc23)c1,x,14,x,x
COc1ccc(Cl)c2sc(N(CCN(C)C)C(=O)c3ccc4c(c3)OCCO4)nc12,-10,16,17,-10
CC1(C)SC2C(NC(=O)COc3ccccc3)C(=O)N2C1C(=O)OCc1ccccc1 (configuration not stated),100*,x,-4,100*
CCOC(=O)c1oc2ccc(Br)cc2c1NC(=O)CN1CCN(C)CC1,1,-12,x,91*
O=C(Nc1ccc(Cl)cc1)Nc1nc(CC(=O)N2CCOCC2)cs1,x,0,x,x
c1ccc(Cn2ncc3ccccc32)cc1,2,-18,11,15
NC(=O)C1CCN(C(=O)C(=O)NC2CC2)CC1,x,0,x,x
COCc1[nH]n2c(=O)cc(C)nc2c1-c1ccccc1,x,13,x,x
c1ccc(OC2CC3CCC(C2)N3)nc1 (configuration not stated),x,96*,x,x
CN(C)[C@@H](CNC(=O)c1cccc(C(F)(F)F)c1)c1ccccc1Cl,x,-6,x,x
Cc1ccccc1-c1nc(C#N)c(N2CCCC2)o1,x,61,x,x
SMILES,Sa RN4220 lethal,PriA SSB inh,Mtb hypoxia rep,Sa ugtP lethal
N#Cc1c(-c2ccccc2)c(-c2ccccc2)nn(CC(=O)NNC(=O)Nc2ccc(Cl)c(Cl)c2)c1=O,-17,52*,-9,47
Cc1ccc(CNC(=O)CCc2c(C)nc3c(c(C)nn3-c3ccc(C)cc3)c2C)cc1,0,-11,0,15
O=C(CSc1cccc2cccnc12)N/N=C/c1ccc(O)cc1,x,i,x,x
CSCC(C)(O)CNC(=O)c1snnc1C (configuration not stated),x,-9,x,x
COc1cc2c(cc1NC(=O)CCC(=O)O)oc1ccccc12,4,-6,13,1
COc1ccccc1NC(=O)NCCn1ccnc1-c1ncccn1,x,39*,x,x
COc1ccccc1NC(=O)CN1CCN(CC(=O)Nc2ccc(Cl)c(C(F)(F)F)c2)CC1,-15,-5,x,-26
COc1cccc(-c2c(-c3cc(OC)cc(OC)c3)n(C)c3ccc(-c4cnc(N5CCOCC5)nc4)cc23)c1,4,4,45*,-10
Cc1ccc(S(=O)(=O)NC[C@H]2CCCN2c2ccccc2)s1,x,34*,x,x
Cn1cccc1C(=O)N1CCN(c2nccn3nc4c(c23)CCCC4)CC1,x,-4,x,x
CN(C)CCN(C(=O)c1ccc2c(c1)CCCC2)c1nc2cc3c(cc2s1)OCCO3,-4,51*,10,6
CCCc1ccc(C2C3=C(CC(C)(C)CC3=O)NC3=C2C(=O)c2ccccc23)cc1 (configuration not stated),-6,47*,-2,-15
COc1ccc(-c2ccc(=O)n(CCCNC(=O)c3ccc(S(N)(=O)=O)cc3)n2)cc1,x,-11,x,x
CCOC(=O)C1CCN(Cc2ccc(O)c3ncccc23)CC1,8,94*,10,-1
Cc1ccc(C(=O)NC(=S)Nc2ccc(N3CCN(C(=O)c4ccco4)CC3)cc2)cc1,5,6,4,91*
Cc1onc(-c2ccccc2Cl)c1C(=O)NC1C(=O)N2C1SC(C)(C)C2C(=O)O (configuration not stated),99*,x,6,100*
O=C(NCC1CCCN1c1ccccc1)c1c[nH]c2ccccc12 (configuration not stated),x,53*,x,x
COc1ccc(/C=C/C(=O)c2c(C)cc(C)cc2C)cc1,x,19,x,x
CCOc1ccc(-c2noc(-c3cnn4c(C)c(Cc5ccccc5C)c(C)nc34)n2)cc1OC,x,-11,x,x
Cn1ncc2c(NCCO)nc(NCCC3=CCCCC3)nc21,x,-8,x,x
COc1ccccc1C1(CNC(=O)c2ccccc2C)CCOCC1,x,5,x,x
CCS(=O)(=O)Nc1ccc2c(c1)CN(C(=O)C(C)C)CC2,x,-9,x,x
CCOCC(=O)NC1CCC(Oc2ccccn2)CC1 (configuration not stated),x,-7,x,x
FC(F)(F)c1cccc(NC(=S)Nc2ccc(Cl)c(Cl)c2)c1,101*,-18,10,101*
CCC(C(=O)NC1CCN(C)CC1)c1ccccc1 (configuration not stated),3,-12,10,4
SMILES,Sa RN4220 lethal,PriA SSB inh,Mtb hypoxia rep,Sa ugtP lethal
CCCN1CCCc2ccc(N)cc21,x,130*,x,x
O=C(Cn1cc(S(=O)(=O)N2CCCC2)ccc1=O)NCc1cccs1,x,-13,x,x
O=C(Nc1ccc2c(c1)CN(C(=O)c1ccccc1)CC2)c1ccc(F)cc1Cl,x,-11,x,x
Cc1cccc(S(=O)(=O)Nc2cccc(-c3cn4ccsc4n3)c2)c1,-2,14,9,85*
CN(C(=O)c1ccno1)c1nnc(-c2ccccn2)s1,2,42*,x,-3
Cc1cccc(C2(c3cccc(C)c3)CC2C(=O)Nc2ccc([N+](=O)[O-])cc2O)c1 (configuration not stated),100*,-9,18,100*
CCOc1ccc(-c2nc(C#N)c(N3CCCCC3)o2)cc1,x,94*,x,x
Cc1cc(-c2csc(NCc3ccccc3)n2)c(C)o1,x,2,x,x
Cc1cccc(CSc2nnc(Cc3cc(=O)[nH]c(=O)[nH]3)n2-c2cc(C)ccc2C)c1,x,-5,x,x
CCCn1c(C(=O)OC)cc2c1ccn2-c1ccc(F)cc1,15,-9,18,97*
COc1ccc(-c2csc(/C(C#N)=C3\C=CC=CN3C)n2)cc1,x,142*,x,x
CC/C(=C\C=C\[C@@H]1C=C[C@@H]2CCC[C@H]2[C@@H]1C(=O)c1ccc[nH]1)[C@@H]1O[C@@H]([C@@H](C)C(=O)O)CC[C@@H]1C,100*,7,10,99*
O=C(c1ccccc1Cl)N1CCN(c2nc(-c3ccsc3)cs2)CC1,x,-3,x,x

# Source: PubChem
